Values joined by “and” are separate entries in the source; they are usually repeats but may differ in a detail not shown here. Equal entries are not always repeated. Records with an inconclusive call do not appear. A call without a number means that no potency is given here. The source holds several records for some structures; these can differ, active in one and inactive in another. Active and inactive are the calls of the source. The call rests on the fitted dose curve; in most records, active means well fitted cell-killing curve with a large enough effect in the repeat runs; inconclusive means weak or mixed curves; inactive means no such curve, though single readings can be large or run the other way.
test: qHTS assay for identifying genotoxic compounds that show differential cytotoxicity against isogenic chicken DT40 cell lines with known DNA damage response pathways - Rad54/Ku70 mutant cell line (AID 743015); conditions: DT40 Rad54/Ku70 mutant viability, CellTiter-Glo, 40 h; series mostly up to 66.8 µM; activity change, negative = cytotoxicity: at the top concentration; further: nearly all actives have a fitted effect of over 60% in size
Description: National Center for Advancing Translational Sciences [NCATS]
NIH Chemical Genomics Center [NCGC]
U.S. Environmental Protection Agency [EPA]
National Institutes of Environmental Health Sciences [NIEHS]
National Toxicology Program [NTP]
U.S. Food and Drug Administration [FDA]
DNA repair pathways play a critical role in cellular homeostasis by repairing DNA damage induced by endogenous processes and xenobiotics. Isogenic chicken DT40 cell lines deficient in different DNA repair pathways can be used to identify genotoxic compounds and aid in characterizing the nature of the DNA damage induced. Two DNA repair-deficient cell lines with disrupted genes, Rad54/Ku70 or Rev3, were used to screen the Tox21 10K compound library. Possible genotoxicity was based on the presence of a significant increase in cytotoxicity in one or more of the DNA repair-deficient cell lines compared to that observed in the parental DNA repair-proficient cell line. CellTiter Glo viability assay (Promega, Madison, WI) was used to measure cell viability in these cells after compound treatment. This assay includes the data from the Rad54/Ku70 mutant cell line.
Tox21 Assay Protocol Summary:
300 DT40 mutant cells in 5 uL/well were dispensed into white, solid-bottom 1536-well plates using a Multidrop Combi (ThermoFisher Scientific, Waltham, MA) dispenser. After the assay plates were incubated at 37 C/5% CO2 for approximately 0.5 hour, 23 nL of compounds dissolved in DMSO, positive controls or DMSO only was transferred into the assay plate by a pintool work station (Kalypsys, San Diego, CA). The assay plates were incubated at 37 C/5% CO2 for 40 hours. After 5 uL per well of CellTiter-Glo reagent was added into each well of the assay plates, the plates were incubated for 30 min at room temperature and the luminescence intensity of the plates was measured using a ViewLux (PerkinElmer, Shelton, CT) plate reader.
Potency means the concentration at half of the fitted maximal effect.

**Q.** Which results are given for `CCCCCCCCCCCC(=O)N(C)CC(=O)O`?
**A.** Potency: 66.4 µM (active); activity change, negative = cytotoxicity: -12.4% [at 8.55 µM] (inactive)

**Q.** With `O=C1C(N(CO)C(=O)NCO)N(CO)C(=O)N1CO` (stereo not given) as the compound, how does the Potency read?
**A.** inactive

**Q.** With `CC(=O)C(C)C` as the compound, how does the Potency read?
**A.** inactive

**Q.** With `CC(C)(CO)CO` as the compound, how does the Potency read?
**A.** inactive

**Q.** Which “activity change, negative = cytotoxicity” value does the source give for `C=CC(C)(C)C` here?
**A.** 9.05% (inactive)

**Q.** With `CCCCC(=O)O` as the compound, how does the Potency read?
**A.** inactive

**Q.** Which “activity change, negative = cytotoxicity” value does the source give for `CC(C)=CCC/C(C)=C/C=O` here?
**A.** 8.07% [at 95.1 µM] (inactive)

**Q.** Which Potency does the source give for `COc1ccc(N)c(OC)c1` here?
**A.** inactive

**Q.** For `CC1(C)C(=O)N(Cl)C(=O)N1Cl`, which Potency is on record?
**A.** inactive

**Q.** Which Potency does the source give for `Cc1ccccc1Cl` here?
**A.** inactive

**Q.** With `NC(=O)c1ncn([C@@H]2O[C@H](CO)[C@@H](O)[C@H]2O)n1` as the compound, how does the Potency read?
**A.** 1.68 µM (active) and 4.07 µM (active)

**Q.** With `COC(=O)CCCCC(=O)OC` as the compound, how does the Potency read?
**A.** inactive

**Q.** For `CC1=CC(=O)CC(C)(C)C1`, which Potency is on record?
**A.** inactive

**Q.** With `Cc1ccc(C)c(S(=O)(=O)O)c1` as the compound, how does the Potency read?
**A.** inactive

**Q.** Which Potency does the source give for `CC(=O)OC[C@H]1O[C@@](COC(C)=O)(O[C@H]2O[C@H](COC(C)=O)[C@@H](OC(C)=O)[C@H](OC(C)=O)[C@H]2OC(C)=O)[C@@H](OC(C)=O)[C@@H]1OC(C)=O` here?
**A.** inactive

**Q.** Which Potency does the source give for `CCCOC(=O)NCCCN(C)C` here?
**A.** inactive

**Q.** With `OCC(CO)(CO)CO` as the compound, how does the Potency read?
**A.** inactive

**Q.** Which Potency does the source give for `O=c1c(O)c(-c2ccc(O)c(O)c2)oc2cc(O)cc(O)c12` here?
**A.** 30.7 µM (active) and 24.5 µM (active) and 61.1 µM (active)

**Q.** For `O=C1OC(=O)c2c(Cl)c(Cl)c(Cl)c(Cl)c21`, which Potency is on record?
**A.** inactive

**Q.** Which “activity change, negative = cytotoxicity” value does the source give for `Cc1ccc([N+](=O)[O-])cc1N` here?
**A.** -3.28% (inactive)

**Q.** With `OCCOCCOCCOCCOCCO` as the compound, how does the Potency read?
**A.** inactive

**Q.** For `O=C(O)Cc1c[nH]c2ccccc12`, which “activity change, negative = cytotoxicity” value is on record?
**A.** 2.54% (inactive)

**Q.** Which Potency does the source give for `C=C(C)CC(C)(C)C` here?
**A.** inactive

**Q.** With `NC1CCCCC1N` (stereo not given) as the compound, how does the Potency read?
**A.** inactive

**Q.** Which Potency does the source give for `CS(=O)(=O)c1ccc(Cl)cc1` here?
**A.** inactive

**Q.** Which Potency does the source give for `Cc1ccc(Cl)cc1` here?
**A.** inactive

**Q.** For `COc1c2ccoc2cc2oc(=O)ccc12`, which Potency is on record?
**A.** inactive

**Q.** With `Oc1ccc(Cc2ccccc2O)cc1` as the compound, how does the “activity change, negative = cytotoxicity” value read?
**A.** -8.75% (inactive)

**Q.** Which Potency does the source give for `Cc1ccccc1C=O` here?
**A.** inactive

**Q.** For `C=C(CC(=O)O)C(=O)O`, which Potency is on record?
**A.** inactive

**Q.** Which Potency does the source give for `COC(=O)OC` here?
**A.** inactive

**Q.** For `OB(O)O`, which Potency is on record?
**A.** inactive

**Q.** With `COCN(COC)c1nc(N(COC)COC)nc(N(COC)COC)n1` as the compound, how does the Potency read?
**A.** inactive

**Q.** Which “activity change, negative = cytotoxicity” value does the source give for `CC(C=O)Cc1ccc(C(C)(C)C)cc1` (stereo not given) here?
**A.** 6.05% (inactive)

**Q.** For `CN1CCCC1=O`, which Potency is on record?
**A.** inactive

**Q.** With `O=[N+]([O-])c1cc(C(F)(F)F)ccc1Cl` as the compound, how does the Potency read?
**A.** inactive

**Q.** For `O=[N+]([O-])c1ccccc1C(F)(F)F`, which Potency is on record?
**A.** inactive

**Q.** With `O=C1CCCCCCCCCCC1` as the compound, how does the Potency read?
**A.** inactive

**Q.** For `COc1ccc2cc3[n+](cc2c1OC)CCc1cc2c(cc1-3)OCO2`, which Potency is on record?
**A.** 4.22 µM (active) and 5.49 µM (active)

Reference: PubChem BioAssay (Tox21)
